Hits are enriched below; roughly 4.6% of the tested compounds scored in any of these assays.
HSF1 activator: increases HSF-1 driven luciferase reporter signal; AID 504408; actives 1.7% (n = 300,000); NIH3T3-HGL HSF-1 luciferase reporter, MG132, 8 h; 100% = twice DMSO control signal; activation, % at 9 µM;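 active = mean replicate activation of at least 50% with a set share of replicates each reaching 50%; inconclusive = only one of those two conditions met; inactive = mean below 50% and too few replicates reaching it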;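 note: 0% = median of the neutral control wells and 100% = twice that signal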
AHR activator: activates the human aryl hydrocarbon receptor; actives 2.5% (n = 320,000); AHR-responsive luciferase reporter cells, luminescence; AID 2796; P35869; activation, % at 5 µM; in the data active = activation above about 47%;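 note: 0% = vehicle wells and 100% = reference agonist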
Target sequence (P35869 whole entry, looked up): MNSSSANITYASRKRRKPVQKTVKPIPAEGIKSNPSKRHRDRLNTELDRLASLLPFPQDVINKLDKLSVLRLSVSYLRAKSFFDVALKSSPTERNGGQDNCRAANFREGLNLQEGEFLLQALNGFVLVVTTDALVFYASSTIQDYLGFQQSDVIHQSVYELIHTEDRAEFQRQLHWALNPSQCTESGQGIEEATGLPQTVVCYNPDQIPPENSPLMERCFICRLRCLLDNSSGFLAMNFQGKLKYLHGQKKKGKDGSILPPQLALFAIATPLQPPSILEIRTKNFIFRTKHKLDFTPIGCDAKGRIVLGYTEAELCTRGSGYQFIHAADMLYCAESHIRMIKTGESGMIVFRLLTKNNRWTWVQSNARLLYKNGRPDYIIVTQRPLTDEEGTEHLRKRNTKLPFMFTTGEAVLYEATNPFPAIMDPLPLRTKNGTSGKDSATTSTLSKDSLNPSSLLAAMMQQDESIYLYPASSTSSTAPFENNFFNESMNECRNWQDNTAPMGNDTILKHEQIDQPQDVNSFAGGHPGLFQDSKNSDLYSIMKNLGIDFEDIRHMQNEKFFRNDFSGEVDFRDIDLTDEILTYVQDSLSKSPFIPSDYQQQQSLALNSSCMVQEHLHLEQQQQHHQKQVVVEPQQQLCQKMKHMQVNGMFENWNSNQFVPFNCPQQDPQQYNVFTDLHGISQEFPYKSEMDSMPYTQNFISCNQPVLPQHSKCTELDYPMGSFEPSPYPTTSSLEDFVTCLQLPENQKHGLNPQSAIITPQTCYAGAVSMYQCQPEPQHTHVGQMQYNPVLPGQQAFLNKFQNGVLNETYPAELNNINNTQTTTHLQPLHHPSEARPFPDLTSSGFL
HSF1 inhib: HSF1 inhibition. AID 2098. activity change, negative = inhibition, % at 7.5 µM (by protocol). NIH3T3-HGL HSE-luciferase, MG132-induced, luminescence 8 h; active compounds read low. actives 0.77% (n = 300,000);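 active = more than half of replicate wells show activity change below -50%, luminescence cut by over half; inconclusive = some wells, but at most half, below -50%; inactive = no replicate well below -50%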;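 note: luciferase reports HSF-1 transcriptional activity via heat shock element; 0% = median of DMSO wells and -100% = zero luminescence signal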
GAA850 FXN act: increases GAA850 frataxin promoter reporter activity | HEK293 lucGAA850 FXN promoter luciferase reporter, 24 h; percent of 10 µM SAHA response | activation, % at 6 µM | actives 0.56% (n = 360,000) | AID 540364;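 active = activation above the average of all compounds screened plus 3 SD, cutoff fixed separately per campaign, cut at about 7.5% in these data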;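 note: 0% = DMSO wells and 100% = 10 µM SAHA wells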
AHR act confirm: confirmation of human aryl hydrocarbon receptor activators; shares compounds with AHR activator; activation, % at 9 µM; actives 87% (n = 2,300); AID 2845; human cells, AHR-responsive luciferase reporter, luminescence; in the data active = activation above about 49%;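 note: HepG2 hepatoma cells carrying a DRE-driven firefly luciferase reporter; 0% = vehicle wells and 100% = reference agonist wells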
PXR act counter: activates human PXR in AHR activator counter-screen; shares compounds with AHR activator; cell-based PXR reporter, luciferase luminescence; activation, % at 11.6 µM; actives 88% (n = 2,300); AID 434939; in the data active = activation above about 11%;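 note: human hepatoma DPX-2 cells expressing full-length human PXR; 0% = DMSO and 100% = reference agonist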
Numbers without * were called inactive; ? = inconclusive; · = no result given.

SMILES	HSF1 activator	AHR activator	HSF1 inhib	GAA850 FXN act	AHR act confirm	PXR act counter
Cc1noc(C(=O)Nc2ccc3c(c2)OCO3)c1Cl	10.0	124.8*	8.6	2.4	147.6*	25.5*
CN1C(=O)/C(=C\c2ccccc2OCc2ccccc2)SC1=S	-0.6	80.6*	-4.7	1.9	87.1*	19.1*
CCc1nn(CC(=O)NCc2ccccc2Cl)c(=O)c2cccn12	-5.1	5.7	5.3	0.5	·	·
Brc1c(-c2ccc3c(c2)OCO3)nc2ncccn12	40.8	101.2*	9.1	3.8	115.8*	22.2*
C=CCNc1nc(N2CCCC2)nc2ccccc12	-25.8	83.8*	-6.3	3.1	35.0	11.7*
CCN(CC)S(=O)(=O)c1cc(NC(=O)CCc2c(C)noc2C)ccc1C	·	2.8	·	-1.8	·	·
O=C(Nc1ccc(Br)cc1)c1cccc(-n2cnnn2)c1	25.5	90.6*	5.2	-1.1	103.3*	29.1*
Cc1nccc(-c2ccc(-n3cnc4ccccc43)cc2)n1	-9.5	83.4*	-14.0	-1.6	62.8*	·
Cn1ccnc1SCC(=O)Nc1ccc2c(c1)OCO2	7.0	36.3	8.6	2.4	·	·
Cc1cc(C)c(NC(=O)c2cnn(C)c2)c(C)c1	10.7	-5.3	-3.4	-1.5	·	·
O=C(Nc1ccc2c(c1)OCO2)c1ccc(Br)c(S(=O)(=O)N2CCCC2)c1	2.5	87.1*	5.3	1.1	46.8	154.0*
CCn1cc(SCC(=O)N2CCOCC2)c2ccccc21	15.2	3.8	10.5	0.5	·	·
CCOc1ccc(NC(=O)c2cn(-c3ccc(OCC)cc3)c(=O)c3cc(OC)c(OC)cc23)cc1	-17.6	-2.4	-5.1	-2.5	·	·
Clc1ccc2[nH]c3c(N4CCC5(CC4)OCCO5)ncnc3c2c1	-21.4	98.9*	-4.1	·	56.3*	33.2*
Cc1nnc(Nc2ccccn2)c2ccccc12	1.6	147.7*	0.3	-0.7	142.7*	57.7*
O=C1c2ccccc2C(=O)c2c1cccc2N(CCO)CCO	8.0	130.5*	-1.9	0.4	13.6	7.7
COC(CNC(=O)CNC(=S)N(Cc1ccccc1)Cc1cccs1)OC	-5.8	1.6	-2.4	0.3	·	·
CCc1ccccc1S(=O)(=O)Cc1ccc(C(=O)N2CCN(c3ccccn3)CC2)o1	14.1	83.9*	0.3	-0.4	65.2*	106.9*
CN1CCN(c2nc(-c3ccc(Br)cc3)nnc2-c2ccccc2)CC1	-5.2	131.8*	7.7	2.3	90.2*	48.8*
COc1cc(OC)cc(C(=O)NC2=NCCS2)c1	-20.0	94.5*	-4.2	0.5	100.7*	19.9*
O=C(CN(Cc1ccccc1)S(=O)(=O)c1ccccc1)N1CCOCC1	-8.0	-2.4	-7.7	-1.5	·	·
COCc1nnc(NC(=O)c2sc3ccccc3c2Cl)s1	20.3	1.1	10.8	-0.1	·	·
CCCCNc1c(-c2ccc(OC)c(SC3CCCCC3)c2)nc2cnccn12	24.4	94.1*	18.0	-1.7	57.6*	168.9*
Cc1ccc(CN2CC(=O)N3[C@H]4c5cc(C)ccc5OC[C@@H]4[C@H](c4ccccc4)[C@]3(C)C2=O)cc1	·	0.4	·	1.4	·	·
Cc1cc(C(=O)OCC(=O)Nc2cccc(S(=O)(=O)N(C)C)c2)c2ccccc2n1	3.0	0.6	-5.3	0.9	·	·
SMILES	HSF1 activator	AHR activator	HSF1 inhib	GAA850 FXN act	AHR act confirm	PXR act counter
O=C(COC(=O)c1ccc(NS(=O)(=O)c2cccs2)cc1)NCc1ccco1	-4.0	-1.2	-3.5	-0.6	·	·
CN(C)c1cccc(C(=O)OCC(=O)N(C)c2ccccc2)c1	26.4	1.1	-0.3	-0.3	·	·
COc1ccc(/C=C/C(=O)c2cc3c(cc2N)OCO3)cc1	17.5	95.9*	10.9	5.5	127.8*	26.3*
CCOc1ccc(OCCn2c(=S)[nH]c3c(N)ncnc32)cc1	-4.6	13.8	-3.1	2.8	·	·
NC(=O)c1cc2ccccc2o/c1=N\NC(=O)c1ccncc1	-6.9	126.8*	-4.4	0.4	137.0*	15.5*
O=C(O)c1cc(N/N=C/c2ccc3c(c2)OCO3)ccc1Cl	-13.5	6.6	-6.9	2.3	·	·
Cc1ccc2cc3c(NC(=O)c4cccnc4)nn(C)c3nc2c1	14.4	114.0*	4.6	-1.4	93.4*	13.7*
NC1=NN=C(c2ccc3c(c2)OCCO3)CS1	-26.4	87.2*	-17.5	1.4	-6.0	-1.9
Cc1nc(SCc2nc3c(F)cccc3[nH]2)c2oc3ccccc3c2n1	·	80.3*	·	5.2	80.2*	39.9*
O=[N+]([O-])c1cccc2ccc(/C=C/c3ccc(F)cc3)nc12	50.0	185.8*	30.4	6.0	229.0*	18.9*
CCc1nnc(NC(=O)/C=C/c2ccco2)s1	31.7	93.3*	18.5	-0.2	59.4*	57.7*
COc1ccc(-c2[nH]c(-c3ccccc3)nc2SCC(=O)NCc2ccco2)cc1OC	-1.0	121.1*	4.4	-3.2	68.2*	75.1*
COc1ccc(C(C)(C)C)cc1NC(=O)CCn1[nH]c(=O)ccc1=O	·	-0.1	·	0.5	·	·
Clc1ccccc1OCCCn1ccnc1	0.5	12.6	-4.5	-0.5	·	·
O=C(Nc1c(C(=O)N2CCN(c3ccccn3)CC2)oc2ccccc12)c1ccc([N+](=O)[O-])cc1	-0.4	-1.1	-1.4	-0.7	·	·
COCCn1c(SCC(=O)NC2CC2)nnc1-c1ccco1	-22.0	0.6	-9.9	-1.0	·	·
O=C(Nc1ccc(Cl)c(Cl)c1)c1ccccc1	·	102.1*	·	5.1	121.5*	11.9*
CN(CCCC1CCCC1)C(=O)c1cc(COc2c(F)cccc2F)on1	12.7	0.5	3.1	-0.5	·	·
CCOC(=O)C(C)On1c(-c2ccccc2)nc2ccc([N+](=O)[O-])cc21 (stereo unspecified)	36.9	10.5	25.9	3.1	·	·
Cc1cnc(C(=O)Nc2ccccc2F)cn1	9.5	-2.8	0.8	2.9	·	·
O=C(Nc1ccc(F)cc1)c1nsc(Cl)c1Cl	49.1	82.7*	13.6	7.5	221.6*	39.6*
COc1ccc(S(=O)(=O)N2CCN(c3ccccc3)CC2)cc1C(=O)N1CCCC1	-1.7	-0.7	-0.4	-1.4	·	·
CCOc1ccccc1-c1nc(CN(Cc2cnn(C)c2)C(C)C)c(C)o1	-14.0	5.0	-9.2	0.2	·	·
O=[N+]([O-])c1ccccc1N/N=C/c1ccccc1	27.1	6.6	21.6	1.0	·	·
CC(=O)n1cc([C@H]2C=C(C(=O)O)O[C@@H](OCCCCO)C2)c2ccccc21	-34.6	3.6	-14.5	-1.4	·	·
SMILES	HSF1 activator	AHR activator	HSF1 inhib	GAA850 FXN act	AHR act confirm	PXR act counter
O=C(Nc1cccc(-c2csc(Nc3cccc(C(F)(F)F)c3)n2)c1)c1ccccc1	-12.7	46.8	-5.4	-0.5	·	·
c1ccc(CN2CCC(Nc3nc(-c4cccnc4)nc4ccccc34)CC2)cc1	25.3	6.0	6.5	2.0	·	·
O=c1oc2ccccc2n1CCc1ccccc1	-16.4	94.1*	-1.4	1.4	100.4*	33.8*
COCC(=O)N1CCc2ccc(NC(=O)c3ccc(C(F)(F)F)cc3)cc2C1	8.2	102.9*	-1.5	-1.0	72.6*	·
CCC(=O)Nc1ccc(NC(=O)c2ccco2)c(OC)c1	11.5	0.5	5.2	3.6	·	·
CCc1sc(C(=O)Nc2ccsc2C(=O)OC)cc1Br	-3.2	3.8	0.0	-0.3	·	·
CCOc1ccc(NC(=S)N2CCN(CCN3C(=O)c4cccc5cccc(c45)C3=O)CC2)cc1	-17.0	88.5*	-20.5	0.5	107.5*	55.1*
